Data reported in PubChem BioAssay AID1159580 (chemical genetic matrix, 2015).
Several values for one entry are separate records, joined by “and”; a condition that tells them apart may be missing. Equal entries are not always repeated. The whole screen tested about 5,500 compounds, of which about 2,000 (36%) were called active. Roughly 18% stayed inconclusive and do not appear here. Cut-off read from the data, not from the text of the source: active = normalized growth mostly below about 0.91 (no sharp cut-off); inconclusive = no clear call, values can overlap the other calls; inactive = mostly above about 0.92. This is one part of the list.

Test: chemical genetic growth profiling, strain panel (AID 1159580);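 note: tested at 20 µM; growth read once vehicle control cultures reached saturation at 30 °C; 1 = growth at the plate median or of vehicle wells; lower values mean less growth of the strain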
Conditions: growth OD

Measured: normalized growth

CC(C(=O)O)c1cccc(C(=O)c2ccccc2)c1 (stereo not drawn)
inactive: S. cerevisiae deletion strains, locus YJR075W, strain HOC1, stronger effect = lower value 1 and 1.06 | S. cerevisiae deletion strains, locus YKL009W, strain mrt4, stronger effect = lower value 0.982 | S. cerevisiae deletion strains, locus YKL068W, stronger effect = lower value 0.971 | S. cerevisiae deletion strains, locus YKL085W, strain MDH1 (second series), stronger effect = lower value 0.968 | S. cerevisiae deletion strains, locus YKL085W, strain MDH1, stronger effect = lower value 0.968 | S. cerevisiae deletion strains, locus YKL160W, strain elf1, stronger effect = lower value 0.978 | S. cerevisiae deletion strains, locus YKL190W, strain CNB1, stronger effect = lower value 0.994 | S. cerevisiae deletion strains, locus YKR001C, strain vps1, stronger effect = lower value 0.992 | S. cerevisiae deletion strains, locus YKR026C, strain gcn3, stronger effect = lower value 0.984 | S. cerevisiae deletion strains, locus YKR091W, strain srl3, stronger effect = lower value 0.989 | S. cerevisiae deletion strains, locus YLL001W, strain dnm1, stronger effect = lower value 0.984 | S. cerevisiae deletion strains, locus YLL026W, stronger effect = lower value 0.982 | S. cerevisiae deletion strains, locus YLL041C, strain sdh2, stronger effect = lower value 1.01 | S. cerevisiae deletion strains, locus YLR027C, strain aat2, stronger effect = lower value 0.991 | S. cerevisiae deletion strains, locus YLR039C, strain RIC1, stronger effect = lower value 0.993 | S. cerevisiae deletion strains, locus YLR058C, strain SHM2, stronger effect = lower value 0.997 | S. cerevisiae deletion strains, locus YLR102C, strain apc9, stronger effect = lower value 0.974 | S. cerevisiae deletion strains, locus YLR113W, strain HOG1, stronger effect = lower value 1.02 | S. cerevisiae deletion strains, locus YLR221C, strain rsa3, stronger effect = lower value 1.01 | S. cerevisiae deletion strains, locus YLR258W, strain gsy2, stronger effect = lower value 0.987 | S. cerevisiae deletion strains, locus YLR262C, strain YPT6 (second series), stronger effect = lower value 0.987 | S. cerevisiae deletion strains, locus YLR262C, strain YPT6, stronger effect = lower value 0.968 | S. cerevisiae deletion strains, locus YLR268W, strain sec22, stronger effect = lower value 0.972 | S. cerevisiae deletion strains, locus YLR320W, strain mms22, stronger effect = lower value 0.971 | S. cerevisiae deletion strains, locus YLR330W, strain CHS5, stronger effect = lower value 0.985 | S. cerevisiae deletion strains, locus YLR342W, strain FKS1 (second series), stronger effect = lower value 1.01 | S. cerevisiae deletion strains, locus YLR342W, strain FKS1, stronger effect = lower value 1 | S. cerevisiae deletion strains, locus YLR357W, strain rsc2, stronger effect = lower value 0.933 | S. cerevisiae deletion strains, locus YLR370C, strain arc18, stronger effect = lower value 0.979 | S. cerevisiae deletion strains, locus YLR371W, strain rom2, stronger effect = lower value 0.978 | S. cerevisiae deletion strains, locus YLR384C, strain iki3, stronger effect = lower value 0.963 | S. cerevisiae deletion strains, locus YLR418C, strain cdc73, stronger effect = lower value 0.971 | S. cerevisiae deletion strains, locus YML016C, strain PPZ1, stronger effect = lower value 0.996 | S. cerevisiae deletion strains, locus YML032C, strain rad52, stronger effect = lower value 0.996 | S. cerevisiae deletion strains, locus YML120C, strain ndi1, stronger effect = lower value 0.994 | S. cerevisiae deletion strains, locus YML124C, strain tub3, stronger effect = lower value 0.971 | S. cerevisiae deletion strains, locus YMR058W, strain fet3, stronger effect = lower value 0.995 | S. cerevisiae deletion strains, locus YMR078C, strain ctf18, stronger effect = lower value 0.959 | S. cerevisiae deletion strains, locus YMR125W, strain sto1, stronger effect = lower value 0.991 | S. cerevisiae deletion strains, locus YMR129W, stronger effect = lower value 0.981 | S. cerevisiae deletion strains, locus YMR205C, strain PFK2, stronger effect = lower value 0.985 | S. cerevisiae deletion strains, locus YMR223W, strain ubp8, stronger effect = lower value 0.976 | S. cerevisiae deletion strains, locus YMR231W, strain pep5, stronger effect = lower value 0.985 | S. cerevisiae deletion strains, locus YMR307W, strain GAS1, stronger effect = lower value 0.995 | S. cerevisiae deletion strains, locus YNL067W, strain RPL9B, stronger effect = lower value 1.04 | S. cerevisiae deletion strains, locus YNL071W, strain lat1, stronger effect = lower value 0.997 | S. cerevisiae deletion strains, locus YNL175C, strain NOP13, stronger effect = lower value 1.02 | S. cerevisiae deletion strains, locus YNL183C, strain NPR1, stronger effect = lower value 0.955 | S. cerevisiae deletion strains, locus YNL197C, strain WHI3, stronger effect = lower value 0.992 | S. cerevisiae deletion strains, locus YNL209W, strain ssb2, stronger effect = lower value 0.999 | S. cerevisiae deletion strains, locus YNL224C, strain SQS1, stronger effect = lower value 0.997 | S. cerevisiae deletion strains, locus YNL233W, strain BNI4, stronger effect = lower value 1.05 | S. cerevisiae deletion strains, locus YNL248C, strain rpa49, stronger effect = lower value 0.968 | S. cerevisiae deletion strains, locus YNL250W, strain rad50, stronger effect = lower value 0.927 | S. cerevisiae deletion strains, locus YNL271C, strain bni1, stronger effect = lower value 0.956 | S. cerevisiae deletion strains, locus YNL298W, strain CLA4, stronger effect = lower value 0.973 | S. cerevisiae deletion strains, locus YNL307C, strain MCK1, stronger effect = lower value 0.978 | S. cerevisiae deletion strains, locus YNL322C, strain KRE1 (second series), stronger effect = lower value 0.953 | S. cerevisiae deletion strains, locus YNL322C, strain KRE1, stronger effect = lower value 0.994 and 1.03 | S. cerevisiae deletion strains, locus YNR049C, strain mso1, stronger effect = lower value 0.995 | S. cerevisiae deletion strains, locus YNR052C, strain pop2, stronger effect = lower value 0.958 | S. cerevisiae deletion strains, locus YOL006C, strain TOP1, stronger effect = lower value 1.06 | S. cerevisiae deletion strains, locus YOL012C, strain htz1 1.22 | S. cerevisiae deletion strains, locus YOL147C, strain pex11, stronger effect = lower value 0.977 | S. cerevisiae deletion strains, locus YOR001W, strain rrp6, stronger effect = lower value 1 | S. cerevisiae deletion strains, locus YOR061W, strain CKA2, stronger effect = lower value 1 | S. cerevisiae deletion strains, locus YOR069W, strain VPS5, stronger effect = lower value 0.987 | S. cerevisiae deletion strains, locus YOR070C, strain gyp1, stronger effect = lower value 0.985 | S. cerevisiae deletion strains, locus YOR080W, strain dia2, stronger effect = lower value 0.996 | S. cerevisiae deletion strains, locus YOR083W, strain WHI5 (second series), stronger effect = lower value 1.02 | S. cerevisiae deletion strains, locus YOR083W, strain WHI5, stronger effect = lower value 0.918 | S. cerevisiae deletion strains, locus YOR106W, strain vam3, stronger effect = lower value 0.963 | S. cerevisiae deletion strains, locus YOR136W, strain idh2, stronger effect = lower value 0.988 | S. cerevisiae deletion strains, locus YOR144C, strain elg1, stronger effect = lower value 0.98 | S. cerevisiae deletion strains, locus YOR184W, strain ser1, stronger effect = lower value 0.977 | S. cerevisiae deletion strains, locus YOR231W, strain MKK1, stronger effect = lower value 1.04 | S. cerevisiae deletion strains, locus YOR265W, strain rbl2, stronger effect = lower value 0.999 | S. cerevisiae deletion strains, locus YOR270C, strain vph1, stronger effect = lower value 1 | S. cerevisiae deletion strains, locus YOR290C, strain snf2, stronger effect = lower value 0.985 | S. cerevisiae deletion strains, locus YOR316C, strain cot1, stronger effect = lower value 0.968 | S. cerevisiae deletion strains, locus YPL051W, strain arl3, stronger effect = lower value 0.966 | S. cerevisiae deletion strains, locus YPL055C, strain LGE1, stronger effect = lower value 1.1 | S. cerevisiae deletion strains, locus YPL078C, strain atp4, stronger effect = lower value 0.972 | S. cerevisiae deletion strains, locus YPL106C, strain sse1, stronger effect = lower value 0.962 | S. cerevisiae deletion strains, locus YPL240C, strain hsp82, stronger effect = lower value 0.994 | S. cerevisiae deletion strains, locus YPL241C, strain CIN2, stronger effect = lower value 0.993 | S. cerevisiae deletion strains, locus YPL256C, strain CLN2, stronger effect = lower value 1.02 | S. cerevisiae deletion strains, locus YPR119W, strain clb2, stronger effect = lower value 0.963 | S. cerevisiae deletion strains, locus YPR141C, strain kar3, stronger effect = lower value 0.973 | S. cerevisiae deletion strains, locus YPR163C, strain tif3, stronger effect = lower value 0.979 | S. cerevisiae deletion strains, locus YPR167C, strain met16, stronger effect = lower value 0.977 | S. cerevisiae deletion strains, strain wtn01, stronger effect = lower value 0.971 | S. cerevisiae strains, strain wild type, stronger effect = lower value 1
